In PubChem BioAssay (NCATS):
Results filed as inconclusive are left out. Activity calls are given as the source filed them. The call rests on the fitted dose curve; in most records, active means well fitted curve in the direction sought with a large enough effect; inconclusive means small, poorly fitted or top-dose-only effect, or another doubt; inactive means no such curve, though single readings can be large; an effect the other way counts as inactive or inconclusive.

Experiments:
[1] = Quantitative High-Throughput drug screen in 47 multiple myeloma cell lines against the NCATS MIPE library collection: KHM11_PLB cell viability assay (AID 1918962); further: nearly all actives have a fitted effect of over 35% in size
Procedure, shortened: (§1)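 Inhibition of cell viability is measured here. Each line was plated at 500 cells per well, treated with MIPE 4.0 drugs, kept 48 hours at 37C, then assayed for ATP content by CellTiter-Glo luminescence.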

[2] = Quantitative High-Throughput drug screen in 47 multiple myeloma cell lines against the NCATS MIPE library collection: JIM3_ECACC cell viability assay (AID 1918963; further: nearly all actives have a fitted effect of over 35% in size)
Procedure, shortened: as §1

[3] = Quantitative High-Throughput drug screen in 47 multiple myeloma cell lines against the NCATS MIPE library collection: JIM1_ECACC cell viability assay (AID 1918964)
Procedure, shortened: (§2)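 Relative luminescence from CellTiter-Glo served as the viability signal, referenced to DMSO-treated (100%) and cell-free medium (0%) controls. Treatment lasted 48 hours at 37C with 500 cells per well.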

[4] = Quantitative High-Throughput drug screen in 47 multiple myeloma cell lines against the NCATS MIPE library collection: INA6_PLB cell viability assay (AID 1918965; further: nearly all actives have a fitted effect of over 55% in size)
Procedure, shortened: (§3)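 qHTS of the MIPE 4.0 collection: 500 myeloma cells/well, 48 h drug exposure at 37C in 5% CO2, then CellTiter-Glo for 5 min at room temperature before luminescence reading.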

[5] = Quantitative High-Throughput drug screen in 47 multiple myeloma cell lines against the NCATS MIPE library collection: JJN3_DSMZ cell viability assay (AID 1918966; further: nearly all actives have a fitted effect of over 50% in size)
Procedure, shortened: as §2

[6] = Quantitative High-Throughput drug screen in 47 multiple myeloma cell lines against the NCATS MIPE library collection: H1112_PLB cell viability assay (AID 1918967; further: nearly all actives have a fitted effect of over 30% in size)
Procedure, shortened: as §2

[7] = Quantitative High-Throughput drug screen in 47 multiple myeloma cell lines against the NCATS MIPE library collection: Karpas25_ECACC cell viability assay (AID 1918968; further: nearly all actives have a fitted effect of over 35% in size)
Procedure, shortened: as §2

[8] = Quantitative High-Throughput drug screen in 47 multiple myeloma cell lines against the NCATS MIPE library collection: KMS27_JCRB cell viability assay (AID 1918970); conditions: KMS27 myeloma cells, CellTiter-Glo ATP viability, 48 h; viability (% of DMSO): at 45.8 µM (top of the series); further: nearly all actives have a fitted effect of over 30% in size
Procedure, shortened: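 CellTiter-Glo luminescence after 48 h drug exposure at 37 °C; 500 cells/well, 1536-well format, pin-tool compound addition; DMSO = 100%, media-only = 0% viability.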

[9] = Quantitative High-Throughput drug screen in 47 multiple myeloma cell lines against the NCATS MIPE library collection: KMS12BM_JCRB cell viability assay (AID 1918971); further: nearly all actives have a fitted effect of over 35% in size
Procedure, shortened: (§4)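 Viability readout: CellTiter-Glo luminescence following 5 min room-temperature incubation with reagent. Prior exposure: 48 h, 37C, humidified 5% CO2, 500 cells per well.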

[10] = Quantitative High-Throughput drug screen in 47 multiple myeloma cell lines against the NCATS MIPE library collection: KMS12PE_JCRB cell viability assay (AID 1918972); further: nearly all actives have a fitted effect of over 30% in size
Procedure, shortened: as §3

[11] = Quantitative High-Throughput drug screen in 47 multiple myeloma cell lines against the NCATS MIPE library collection: KMS20_JCRB cell viability assay (AID 1918973); further: nearly all actives have a fitted effect of over 45% in size
Procedure, shortened: as §2

[12] = Quantitative High-Throughput drug screen in 47 multiple myeloma cell lines against the NCATS MIPE library collection: KMS26_JCRB cell viability assay (AID 1918975); further: nearly all actives have a fitted effect of over 45% in size
Procedure, shortened: as §4

[13] = Quantitative High-Throughput drug screen in 47 multiple myeloma cell lines against the NCATS MIPE library collection: MMM1_PLB cell viability assay (AID 1918976); further: nearly all actives have a fitted effect of over 35% in size
Procedure, shortened: (§5)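 Viability after 48 h drug exposure was measured as ATP-dependent luminescence. Cells, 500 per well, sat at 37 °C under 5% CO2; DMSO wells set 100%, media-only wells 0%.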

[14] = Quantitative High-Throughput drug screen in 47 multiple myeloma cell lines against the NCATS MIPE library collection: NCIH929_DSMZ cell viability assay (AID 1918978); further: nearly all actives have a fitted effect of over 35% in size
Procedure, shortened: as §5

[15] = Quantitative High-Throughput drug screen in 47 multiple myeloma cell lines against the NCATS MIPE library collection: OCIMY1_PLB cell viability assay (AID 1918979); further: nearly all actives have a fitted effect of over 35% in size
Procedure, shortened: as §5

[16] = Quantitative High-Throughput drug screen in 47 multiple myeloma cell lines against the NCATS MIPE library collection: MM1S_ATCC cell viability assay (AID 1918980); further: nearly all actives have a fitted effect of over 45% in size
Procedure, shortened: as §5

[17] = Quantitative High-Throughput drug screen in 47 multiple myeloma cell lines against the NCATS MIPE library collection: LP1_DSMZ cell viability assay (AID 1918982); further: nearly all actives have a fitted effect of over 35% in size
Procedure, shortened: as §5

[18] = Quantitative High-Throughput drug screen in 47 multiple myeloma cell lines against the NCATS MIPE library collection: MM1R_ATCC cell viability assay (AID 1918981); further: nearly all actives have a fitted effect of over 35% in size
Procedure, shortened: as §5

[19] = Quantitative High-Throughput drug screen in 47 multiple myeloma cell lines against the NCATS MIPE library collection: KMS21BM_JCRB cell viability assay (AID 1918974); conditions: ATP luminescence, 48 h; viability: at 45.8 µM (top of the series)
Procedure, shortened: as §2

[20] = Quantitative High-Throughput drug screen in 47 multiple myeloma cell lines against the NCATS MIPE library collection: MOLP8_DSMZ cell viability assay (AID 1918977); further: nearly all actives have a fitted effect of over 45% in size
Procedure, shortened: as §5

Measured: Potency
Potency means the concentration at half of the fitted maximal effect.

CCS(=O)(=O)Nc1ccc2[nH]c(O)c(C(=Nc3ccc(CN4CCCCC4)cc3)c3ccccc3)c2c1
active: [1] 418 nM | [2] 209 nM | [3] 59 nM | [4] 469 nM | [5] 743 nM | [6] 4690 nM | [7] 235 nM | [8] 132 nM | [9] 13200 nM | [10] 148 nM | [11] 296 nM | [12] 469 nM | [13] 209 nM | [14] 105 nM | [15] 5900 nM | [16] 469 nM | [17] 7430 nM

COc1cc2c(Nc3ccc(Cl)c(Cl)c3F)ncnc2cc1OCC1C[C@@H]2CN(C)C[C@H]2C1
active: [1] 5900 nM | [2] 4180 nM | [3] 14800 nM | [4] 1480 nM | [5] 1320 nM | [6] 2350 nM | [7] 2350 nM | [8] 5900 nM | [9] 5260 nM | [10] 1870 nM | [11] 1870 nM | [12] 2350 nM | [13] 23500 nM | [14] 2090 nM | [16] 16600 nM | [18] 16600 nM | [17] 18700 nM

Cc1cnc(Nc2ccc(N3CCN(C)CC3)cc2)nc1Nc1cccc(S(=O)(=O)NC(C)(C)C)c1
active: [1] 1870 nM | [2] 3720 nM | [3] 662 nM | [4] 418 nM | [5] 2960 nM | [6] 5900 nM | [7] 1660 nM | [9] 2640 nM | [10] 1660 nM | [19] 148 nM | [12] 6620 nM | [13] 2960 nM | [20] 2090 nM | [14] 2350 nM | [16] 3320 nM | [18] 5260 nM | [17] 5260 nM

Cn1cnc(=N)c2[nH]cnc21
active: [1] 372 nM | [2] 1050 nM | [3] 93.5 nM | [4] 46.9 nM | [5] 166 nM | [6] 235 nM | [7] 74.3 nM | [8] 59 nM | [9] 105 nM | [10] 93.5 nM | [11] 52.6 nM | [12] 132 nM | [13] 148 nM | [20] 41.8 nM | [15] 743 nM | [16] 93.5 nM | [18] 93.5 nM | [17] 166 nM

CC(C)C[C@H](NC(=O)CNC(=O)c1cc(Cl)ccc1Cl)B1OC(=O)CC(CC(=O)O)(C(=O)O)O1 (some centres not stated)
active: [1] 37.2 nM | [2] 83.3 nM | [3] 37.2 nM | [4] 33.2 nM | [5] 74.3 nM | [6] 66.2 nM | [7] 29.6 nM | [8] 83.3 nM | [9] 83.3 nM | [10] 46.9 nM | [11] 166 nM | [12] 93.5 nM | [13] 6620 nM | [20] 46.9 nM | [14] 33.2 nM | [15] 59 nM | [16] 41.8 nM | [18] 29.6 nM | [17] 74.3 nM

Cn1cc(C2=C(c3c4n(c5ccccc35)CCC(CN)C4)C(=O)NC2=O)c2ccccc21 (configuration not stated)
active: [1] 7430 nM | [2] 10500 nM | [3] 8330 nM | [4] 3720 nM | [5] 9350 nM | [6] 7430 nM | [7] 7430 nM | [8] 8330 nM | [9] 14800 nM | [10] 8330 nM | [11] 6620 nM | [12] 18700 nM | [13] 20900 nM | [20] 13200 nM | [14] 7430 nM | [15] 20900 nM | [16] 6620 nM | [17] 10500 nM

CCN(CC)CCNC(=O)c1c(C)[nH]c(C=C2C(=O)Nc3ccc(F)cc32)c1C
active: [1] 1080 nM | [2] 2150 nM | [3] 481 nM | [4] 1210 nM | [5] 6050 nM | [6] 6790 nM | [7] 1360 nM | [8] 1360 nM | [10] 1360 nM | [11] 855 nM | [19] 762 nM | [12] 17100 nM | [13] 6790 nM | [14] 960 nM | [15] 13600 nM | [16] 4810 nM | [18] 3030 nM | [17] 30300 nM

COC[C@H](NC(=O)c1cnc(C)s1)C(=O)N[C@@H](COC)C(=O)N[C@@H](Cc1ccccc1)C(=O)[C@@]1(C)CO1
active: [1] 66.2 nM | [2] 296 nM | [3] 59 nM | [4] 74.3 nM | [5] 93.5 nM | [6] 93.5 nM | [7] 74.3 nM | [8] 74.3 nM | [9] 93.5 nM | [10] 37.2 nM | [11] 132 nM | [12] 148 nM | [13] 1050 nM | [14] 52.6 nM | [15] 41.8 nM | [16] 59 nM | [18] 41.8 nM | [17] 148 nM
